Measurements reported in the supplement of paper PMC10849652.
The full data set covers some 8,800 targets. This sample favours those with a hit. About 0.5% of all pairs of compound and target were hits.

These targets were tested with Cc1cc(Nc2cc(N3CCN(C)CC3)nc(Sc3ccc(NC(=O)C4CC4)cc3)n2)n[nH]1 [tozasertib] (assay: log2 fold change, soluble protein after heating vs DMSO (PISA); higher = thermal stabilisation; K562 lysate, 10 uM; active = over 0.2 and 3.5 SD of the protein, either way, in both replicates (recomputed)).
How it was run: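 Quantification was by TMTpro 16plex LC-MS/MS with equalised channel sums, applied to the supernatant after 21,000xg for 90 min. Samples were crude K562 extract at 1 mg/mL protein in PBS pH 7.4 with 1 mM MgCl2, treated with 10 μM compound for 30 min, heated for 3 min across 48°C-58°C, pooled and brought to 0.5% NP-40 at 4°C. Values are log-two fold changes in thermal stability relative to solvent controls, from duplicates.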

UniProt O95202, sequence (O95202 whole entry, looked up): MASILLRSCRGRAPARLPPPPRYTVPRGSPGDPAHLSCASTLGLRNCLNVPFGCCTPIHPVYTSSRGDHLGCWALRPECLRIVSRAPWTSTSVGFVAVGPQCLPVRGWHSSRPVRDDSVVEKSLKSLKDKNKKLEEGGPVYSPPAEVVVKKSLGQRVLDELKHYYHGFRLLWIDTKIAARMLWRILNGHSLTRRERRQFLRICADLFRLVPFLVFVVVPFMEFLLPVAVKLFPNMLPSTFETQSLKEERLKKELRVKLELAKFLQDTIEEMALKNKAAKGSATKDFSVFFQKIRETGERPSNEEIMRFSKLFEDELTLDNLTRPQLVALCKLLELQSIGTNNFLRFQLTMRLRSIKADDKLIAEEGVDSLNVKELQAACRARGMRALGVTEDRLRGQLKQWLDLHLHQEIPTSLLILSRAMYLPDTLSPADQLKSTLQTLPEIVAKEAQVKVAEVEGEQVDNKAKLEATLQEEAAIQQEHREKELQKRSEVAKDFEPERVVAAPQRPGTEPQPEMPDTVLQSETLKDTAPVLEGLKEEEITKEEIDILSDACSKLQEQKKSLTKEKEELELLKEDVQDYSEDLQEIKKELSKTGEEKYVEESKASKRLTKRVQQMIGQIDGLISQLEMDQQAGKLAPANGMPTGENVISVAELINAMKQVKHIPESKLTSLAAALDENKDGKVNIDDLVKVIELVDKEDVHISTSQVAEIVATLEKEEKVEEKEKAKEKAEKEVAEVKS
UniProt P28482, sequence (P28482 whole entry, looked up): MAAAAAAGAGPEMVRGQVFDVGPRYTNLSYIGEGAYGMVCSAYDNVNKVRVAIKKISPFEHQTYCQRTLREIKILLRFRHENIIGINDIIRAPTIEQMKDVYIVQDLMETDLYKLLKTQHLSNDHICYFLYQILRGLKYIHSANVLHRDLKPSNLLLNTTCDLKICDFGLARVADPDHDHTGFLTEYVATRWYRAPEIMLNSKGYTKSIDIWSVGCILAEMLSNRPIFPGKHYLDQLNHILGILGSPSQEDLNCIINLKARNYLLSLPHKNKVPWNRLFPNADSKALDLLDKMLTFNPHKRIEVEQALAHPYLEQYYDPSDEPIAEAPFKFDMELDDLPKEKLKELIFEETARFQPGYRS
UniProt Q9GZY8, sequence (Q9GZY8 whole entry, looked up): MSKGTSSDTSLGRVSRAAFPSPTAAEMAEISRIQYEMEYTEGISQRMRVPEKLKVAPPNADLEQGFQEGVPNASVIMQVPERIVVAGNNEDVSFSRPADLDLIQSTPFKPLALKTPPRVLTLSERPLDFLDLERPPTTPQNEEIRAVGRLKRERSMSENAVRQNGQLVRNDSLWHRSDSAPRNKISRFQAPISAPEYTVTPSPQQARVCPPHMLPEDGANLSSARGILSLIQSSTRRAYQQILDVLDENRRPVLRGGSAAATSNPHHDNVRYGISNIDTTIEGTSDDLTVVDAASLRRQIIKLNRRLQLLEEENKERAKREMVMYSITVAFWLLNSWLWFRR
UniProt P11279, sequence (P11279 whole entry, looked up): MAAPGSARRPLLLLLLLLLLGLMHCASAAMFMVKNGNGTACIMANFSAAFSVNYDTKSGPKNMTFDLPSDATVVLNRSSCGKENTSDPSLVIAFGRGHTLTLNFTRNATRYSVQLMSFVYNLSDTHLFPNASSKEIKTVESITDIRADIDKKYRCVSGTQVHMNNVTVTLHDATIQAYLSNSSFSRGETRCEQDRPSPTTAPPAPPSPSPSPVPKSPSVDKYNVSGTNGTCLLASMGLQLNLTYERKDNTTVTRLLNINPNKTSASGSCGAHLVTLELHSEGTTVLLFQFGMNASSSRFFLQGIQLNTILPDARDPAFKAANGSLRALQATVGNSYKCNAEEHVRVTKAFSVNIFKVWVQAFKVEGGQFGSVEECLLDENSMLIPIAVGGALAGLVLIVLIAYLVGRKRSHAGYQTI
UniProt Q15013, sequence (Q15013 whole entry, looked up): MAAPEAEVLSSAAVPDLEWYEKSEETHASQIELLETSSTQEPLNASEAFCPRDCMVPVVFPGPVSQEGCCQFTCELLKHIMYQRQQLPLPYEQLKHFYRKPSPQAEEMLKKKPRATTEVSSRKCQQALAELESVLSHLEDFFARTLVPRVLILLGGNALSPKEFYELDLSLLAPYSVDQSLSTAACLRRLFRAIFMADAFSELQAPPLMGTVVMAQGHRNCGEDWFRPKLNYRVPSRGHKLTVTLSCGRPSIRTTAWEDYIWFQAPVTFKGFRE
UniProt P48059, sequence (P48059 whole entry, looked up): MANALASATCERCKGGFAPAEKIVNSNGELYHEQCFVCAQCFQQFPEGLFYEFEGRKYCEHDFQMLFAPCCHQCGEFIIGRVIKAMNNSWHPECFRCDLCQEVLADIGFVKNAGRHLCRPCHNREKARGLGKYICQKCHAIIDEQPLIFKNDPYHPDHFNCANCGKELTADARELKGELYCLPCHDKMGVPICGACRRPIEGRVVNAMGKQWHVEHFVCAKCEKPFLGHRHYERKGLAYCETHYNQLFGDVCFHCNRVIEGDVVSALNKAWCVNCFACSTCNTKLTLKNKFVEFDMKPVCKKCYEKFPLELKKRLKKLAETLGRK
UniProt P36507, sequence (P36507 whole entry, looked up): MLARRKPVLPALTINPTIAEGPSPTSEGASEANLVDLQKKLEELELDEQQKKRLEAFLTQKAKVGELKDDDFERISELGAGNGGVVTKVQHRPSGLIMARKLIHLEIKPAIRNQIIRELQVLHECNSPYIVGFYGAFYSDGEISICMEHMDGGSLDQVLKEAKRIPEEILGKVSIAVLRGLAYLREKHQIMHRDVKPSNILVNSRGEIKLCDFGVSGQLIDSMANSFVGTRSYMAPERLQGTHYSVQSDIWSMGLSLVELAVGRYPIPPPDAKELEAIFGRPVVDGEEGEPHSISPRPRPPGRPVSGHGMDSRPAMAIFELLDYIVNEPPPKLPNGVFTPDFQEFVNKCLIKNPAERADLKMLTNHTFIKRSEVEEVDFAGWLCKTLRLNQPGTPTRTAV
UniProt Q9NSK0, sequence (Q9NSK0 whole entry, looked up): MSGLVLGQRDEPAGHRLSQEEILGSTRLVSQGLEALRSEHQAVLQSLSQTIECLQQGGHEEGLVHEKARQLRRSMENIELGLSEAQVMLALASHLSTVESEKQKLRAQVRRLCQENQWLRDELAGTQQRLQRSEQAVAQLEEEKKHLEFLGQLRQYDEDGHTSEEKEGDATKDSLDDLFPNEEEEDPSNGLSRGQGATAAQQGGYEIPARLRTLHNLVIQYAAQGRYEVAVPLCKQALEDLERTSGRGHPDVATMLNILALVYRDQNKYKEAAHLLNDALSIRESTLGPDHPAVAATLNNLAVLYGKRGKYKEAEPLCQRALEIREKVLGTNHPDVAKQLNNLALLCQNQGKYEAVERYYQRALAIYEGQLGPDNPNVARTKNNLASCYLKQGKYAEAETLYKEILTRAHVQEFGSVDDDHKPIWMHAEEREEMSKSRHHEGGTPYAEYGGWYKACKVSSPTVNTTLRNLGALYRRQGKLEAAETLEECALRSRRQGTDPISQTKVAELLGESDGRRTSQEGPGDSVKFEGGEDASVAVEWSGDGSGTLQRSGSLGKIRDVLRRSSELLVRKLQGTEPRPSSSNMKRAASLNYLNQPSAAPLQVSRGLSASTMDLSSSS
UniProt P40692, sequence (P40692 whole entry, looked up): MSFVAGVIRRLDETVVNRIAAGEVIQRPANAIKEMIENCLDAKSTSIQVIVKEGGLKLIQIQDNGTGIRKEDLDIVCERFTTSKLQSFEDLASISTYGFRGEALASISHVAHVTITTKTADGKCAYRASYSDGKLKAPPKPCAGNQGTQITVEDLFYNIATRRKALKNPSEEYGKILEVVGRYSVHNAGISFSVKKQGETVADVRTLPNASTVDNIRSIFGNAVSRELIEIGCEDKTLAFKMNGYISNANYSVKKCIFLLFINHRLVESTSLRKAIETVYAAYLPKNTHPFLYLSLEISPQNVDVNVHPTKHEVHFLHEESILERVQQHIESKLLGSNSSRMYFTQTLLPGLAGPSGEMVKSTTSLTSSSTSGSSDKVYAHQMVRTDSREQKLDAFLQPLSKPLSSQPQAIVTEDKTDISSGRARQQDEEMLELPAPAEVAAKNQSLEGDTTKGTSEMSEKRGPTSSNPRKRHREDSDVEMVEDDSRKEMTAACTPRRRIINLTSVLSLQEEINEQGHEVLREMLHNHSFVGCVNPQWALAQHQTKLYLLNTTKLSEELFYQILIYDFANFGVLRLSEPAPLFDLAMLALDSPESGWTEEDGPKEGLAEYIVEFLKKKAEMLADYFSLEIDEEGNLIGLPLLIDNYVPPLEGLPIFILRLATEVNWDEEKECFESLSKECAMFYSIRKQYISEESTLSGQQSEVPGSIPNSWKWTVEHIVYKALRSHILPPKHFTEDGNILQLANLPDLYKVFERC
UniProt O15243, sequence (O15243 whole entry, looked up): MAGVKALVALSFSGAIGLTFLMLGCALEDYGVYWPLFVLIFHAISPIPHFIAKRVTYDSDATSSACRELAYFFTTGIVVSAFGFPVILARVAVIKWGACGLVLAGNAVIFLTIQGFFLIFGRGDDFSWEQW
UniProt O95297, sequence (O95297 whole entry, looked up): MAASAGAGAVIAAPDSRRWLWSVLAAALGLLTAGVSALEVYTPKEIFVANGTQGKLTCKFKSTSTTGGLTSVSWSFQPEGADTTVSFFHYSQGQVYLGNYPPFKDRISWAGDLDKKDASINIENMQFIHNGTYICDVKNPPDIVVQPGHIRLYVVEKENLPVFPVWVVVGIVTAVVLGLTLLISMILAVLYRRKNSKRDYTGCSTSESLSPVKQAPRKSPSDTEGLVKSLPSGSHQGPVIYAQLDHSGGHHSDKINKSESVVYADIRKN

log2 fold change, inactive:
MAD2L1BP isoform 3 (UniProt Q15013) -0.071
MORF4L1 isoform 2 (UniProt Q9UBU8) -0.019
LPIN1 isoform 7 (UniProt Q14693) 0.012
MECR (UniProt Q9BV79) 0.007
MPZL1 (UniProt O95297) -0.029
MAPK14 (UniProt Q16539) 0.009
MAPK1 (UniProt P28482) -0.01
MARCHF6 (UniProt O60337) 0.004
KMT2A isoform 3 (UniProt Q03164) 0.148
MAP3K4 (UniProt Q9Y6R4) 0.092
MRPL19 (UniProt P49406) 0.014
MFF isoform 2 (UniProt Q9GZY8) -0.031
LETM1 (UniProt O95202) 0.005
MAP7D3 (UniProt Q8IWC1) 0.066
KIF4A (UniProt O95239) 0.021
MLH1 (UniProt P40692) -0.043
LEPROT (UniProt O15243) -0.116
MAP2K2 (UniProt P36507) 0.282
MINDY1 isoform 3 (UniProt Q8N5J2) -0.036
LIMS1 isoform 3 (UniProt P48059) -0.02
LAMP1 (UniProt P11279) -0.05
KLC4 isoform 3 (UniProt Q9NSK0) -0.021
